In the library only some 2.8% were active in any assay of this set; here they are far more common.
LMP1 NFkB inh – inhibitors of Epstein-Barr LMP1-induced NF-kappaB reporter. inhibition, % at 12.5 µM. hit rate 0.69% among 350,000. LMP1-induced NF-kappaB luciferase reporter cells, luminescence. AID 504558; in the data active = inhibition above about 41%;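 also: 0% = neutral control wells and 100% = reference inhibitor control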
TRPM1 prom inh – inhibitors of MITF-driven TRPM1 promoter in melanoma cells | SK-MEL-5 TRPM1 promoter luciferase, 24 h | inhibition, % at 12.5 µM | hit rate 0.83% among 330,000;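 active = mean inhibition across replicates of 60% or more, whatever share of single replicates reaches that level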
Shn3 inh set2 – inhibitors of Schnurri-3 3'UTR reporter in osteoblasts. Clone20 osteoblast Shn3 3'UTR firefly luciferase, 24 h. inhibition, % at 12.5 µM. hit rate 0.52% among 360,000;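 active = mean inhibition of at least 75% with every replicate also reaching 75%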;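 also: 0% = median of neutral control wells and 100% = pilot-screen positive control compound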
PAX8 inh HTS – lowers PAX8-driven luciferase in RMG-I cells. RMG-I TPO-luciferase reporter, SteadyGlo, 24 h. inhibition, % at 12.6 µM. hit rate 1.2% among 360,000;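 active = mean replicate inhibition at least 60% with every replicate also reaching 60%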;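 also: luciferase light reporting Pax8 driven TPO promoter activity; plate controls were median of neutral control wells for no effect and mitoxantrone controls for full effect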
Peg3 promoter – Peg3 promoter activity inhibition; HeLa PEG-Prom luciferase reporter, luminescence, overnight; inhibition, % at 20 µM; hit rate 1.7% among 360,000;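 active = inhibition of at least 50% at 20 µM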
HIF-2a block – blocks HIF-2a reporter activity. 786-0 RCC cells HIF-2a reporter, luciferase luminescence, overnight. inhibition, % at 18.8 µM. hit rate 0.72% among 360,000. AID 624352;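 active = inhibition of the luminescence signal of 40% or more relative to plate controls, in a single-dose primary screen at 18.75 µM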
The depositor's hits bear a star; . = no result given; ! = not confirmed by another sample.

SMILES | LMP1 NFkB inh | TRPM1 prom inh | Shn3 inh set2 | PAX8 inh HTS | Peg3 promoter | HIF-2a block
C[C@H](CO)N1C[C@H](C)[C@H](CN(C)Cc2ccncc2)OCCCC[C@H](C)Oc2ccc(NC(=O)NC3CCCCC3)cc2C1=O | . | . | . | 17 | . | .
Cc1ccc(S(=O)(=O)N(C)C[C@@H]2OCCCC[C@H](C)Oc3ccc(NS(=O)(=O)c4ccc(Cl)cc4)cc3C(=O)N([C@@H](C)CO)C[C@@H]2C)cc1 | . | . | . | 68* | . | .
COc1ccc(CN(C)C[C@H]2OCCCC[C@@H](C)Oc3ccc(NS(C)(=O)=O)cc3C(=O)N([C@H](C)CO)C[C@H]2C)cc1 | . | . | . | -14 | . | .
COc1ccc([Si](C)(C)[C@H]2[C@H](CCO)O[C@@]3(C(=O)N(Cc4ccccc4)c4ccc(N5CCC5=O)cc43)[C@@H]2C)cc1 | . | . | . | 110* | . | .
CCCCNC1=CC(=O)C(NCCCC)=CC1=O | -2 | 5 | -12 | . | -38 | -48
COc1ccccc1CN1[C@H](CO)[C@H]2c3ccccc3N(C(=O)c3cccnc3)C[C@H]21 | . | . | . | -21 | . | .
C[C@H](CO)N1C[C@H](C)[C@H](CN(C)S(=O)(=O)c2ccc(Cl)cc2)OCCCC[C@H](C)Oc2ccc(NC(=O)Nc3ccc(C(F)(F)F)cc3)cc2C1=O | . | . | . | 78* | . | .
CNC[C@H]1Oc2ncc(Br)cc2C(=O)N([C@H](C)CO)C[C@@H]1C | . | . | . | -43 | . | .
CN(C)CCNC(=O)c1cccc(-c2cnc3c(NC=O)cc(-c4cccs4)cn23)c1 | . | . | -11 | -21 | 53* | -39
C[C@H](CO)N1C[C@H](C)[C@H](CN(C)Cc2ccc(Cl)c(Cl)c2)Oc2c(NS(=O)(=O)c3ccc(Cl)cc3)cccc2C1=O | . | . | . | 83* | . | .
COc1ccc(CCNC(=O)c2ccc3c(c2)OCCO3)cc1 | -17 | -51 | -63 | -135 | -171 | -199
CCCN(C[C@H]1N[C@H](CO)[C@@H]1c1ccc(-c2cccnc2)cc1)C(C)=O | . | . | . | -10 | . | .
C[C@@H]1CN([C@@H](C)CO)C(=O)c2cc(NS(C)(=O)=O)ccc2O[C@H]1CN(C)Cc1ccc2c(c1)OCO2 | . | . | . | -3 | . | .
CC(C)NC(=O)N[C@H]1CC[C@@H](CCn2cc(-c3ccc(F)cc3)nn2)O[C@@H]1CO | . | . | . | 6 | . | .
COc1ccc(N2N=NN(C(C)C)C2=C(Cl)c2nnnn2-c2ccc(OC)cc2)cc1 | 85* | 37 | -20 | . | -95 | -157
Cn1cc(C(N)=O)c2ccccc21 | -4 | . | -13 | . | 5 | 27
CCCc1nnc(SCc2ccc(OCC)cc2)n1N | 77* | 9 | -8 | . | 8 | 10
O=C(O)c1cccc(N/N=C/c2cccnc2)c1 | 18 | 36 | -1 | 6 | 58* | -21
C[C@H]1CN([C@@H](C)CO)C(=O)c2c(c3ccccc3n2C)-c2ccccc2CO[C@H]1CN(C)Cc1cccc2c1OCCCO2 | . | . | . | 2 | . | .
CCOCCCNC1=C(Cl)C(=O)c2ccccc2C1=O | -6 | 30 | -12 | 25 | -93 | 30
CCCc1cc(=O)oc2cc(OCC(=O)NCCc3c[nH]c4ccccc34)ccc12 | -7 | 0 | 3 | . | 57* | 0
C/C=C/c1ccc([C@@H]2[C@H](CO)N(S(C)(=O)=O)C23CN(C(=O)CC)C3)cc1 | . | . | . | 6 | . | .
CCOc1ccc(NC(=O)c2ccncc2)cc1 | -9 | -6 | -15 | . | -50 | -33
COc1cc2nc(NCC3CCCO3)n3nc(-c4cccnc4)nc3c2cc1OC (stereo not given) | -11 | 1 | 5 | . | 55* | 13
COc1ccc(OC)c(S(=O)(=O)Nc2ccc(O)c3ccccc23)c1 | 12 | 30 | 9 | . | 67* | 4
SMILES | LMP1 NFkB inh | TRPM1 prom inh | Shn3 inh set2 | PAX8 inh HTS | Peg3 promoter | HIF-2a block
CN(C)C(=O)c1cccc(-c2cc(NC=O)c3ncc(-c4ccc(F)cc4)n3c2)c1 | . | . | 22 | 24 | 30 | -50
O=C(/C=C/Sc1ccc(C(F)(F)F)cn1)c1ccccc1 | -7 | 41 | 31 | 18 | 96* | -12
Cc1noc(C)c1NC(=O)N[C@H]1CC[C@@H](CC(=O)Nc2ccc(-c3ccccc3)cc2)O[C@H]1CO | . | . | . | -11 | . | .
O=[N+]([O-])c1cccc(-c2nnc(-c3ccc4c(c3)OCO4)o2)c1 | -31 | -24 | -60 | 144* | -315 | -212
C[C@@H]1CCCCO[C@H](CN(C)Cc2ccc(Cl)c(Cl)c2)[C@@H](C)CN([C@H](C)CO)C(=O)c2cc(NC(=O)c3ccccc3)ccc2O1 | . | . | . | 11 | . | .
CC(C)c1cc(C(=O)OCC(=O)N2CCN(C(=O)c3ccco3)CC2)c(O)c(C(C)C)c1 | -3 | 44 | 25 | 113* | 14 | 5
COc1ccc(CC(N)c2csc(NC(=O)Nc3ccccc3Oc3ccccc3)n2)cc1 (stereo not given) | . | . | 15 | 3 | 98* | 4
CC(C)NC1CCC(Nc2ccnc3cc(Cl)ccc23)CC1 (stereo not given) | 8 | 25 | 75 | 15 | 12 | -30
[N-]=[N+]=NCc1ccccc1C[C@@]1(C(=O)NCC(O)CO)N=C(c2ccc(OCCCO)cc2)O[C@@H]1c1ccccc1 (stereo not given in full) | . | . | . | 8 | . | .
CN1c2ccc(-c3cccc(F)c3)cc2[C@H]2[C@H](CCN2C(=O)Cc2cccnc2)[C@@H]1CO | . | . | . | 0 | . | .
Cc1ccccc1S(=O)(=O)NCC[C@@H]1CC[C@@H](NC(=O)Nc2cccc(F)c2)[C@H](CO)O1 | . | . | . | 11 | . | .
COCCNC(=O)CN(C(=O)CCC(=O)Nc1ccccn1)c1ccc(F)c(Cl)c1 | 87* | -1 | -8 | . | 5 | 14
C[C@H](CO)N1C[C@H](C)[C@H](CN(C)C(=O)CCC(F)(F)F)OCCCC[C@H](C)Oc2ccc(NC(=O)CCC(F)(F)F)cc2C1=O | . | . | . | 23 | . | .
C[C@H](O)C#Cc1ccc2c(c1)O[C@@H](CN(C)Cc1ccc(-c3ccccc3)cc1)[C@H](C)CN([C@@H](C)CO)S2(=O)=O | -118 | . | 83 | 87* | 37 | -2
CCn1cc(C(=O)NCc2ccccc2)c(=O)c2cc(F)c(N3CCN(C(=O)c4ccco4)CC3)cc21 | 1 | 46 | 52 | . | 68* | 15
O=C(NC1CCCCC1)N1C[C@@H]2N[C@H](C1)C2c1ccc(-c2ccc(F)cc2)cc1 (stereo not given in full) | . | . | . | 105*! | . | .
CC(C)NC(=O)Nc1ccc2c(c1)C(=O)N([C@@H](C)CO)C[C@@H](C)[C@@H](CN(C)C(=O)NC1CCCCC1)OCCCC[C@@H](C)O2 | . | . | . | 6 | . | .
O=S(=O)(c1cnc(Cl)c(Br)c1)N1CCc2ccccc21 | 4 | 3 | 8 | 31 | 69* | 36
O=[N+]([O-])c1cc(S(=O)(=O)NCCN2CCOCC2)ccc1Sc1nnnn1-c1ccccc1 | -11 | 79* | 8 | 59 | 42 | 11
C[C@@H]1CN([C@H](C)CO)C(=O)c2cccc(NS(=O)(=O)c3ccc(Cl)cc3)c2O[C@@H]1CN(C)Cc1ccccc1 | . | . | . | 2 | . | .
C[C@@H]1CCCCO[C@H](CN(C)C(=O)NC2CCCCC2)[C@H](C)CN([C@@H](C)CO)C(=O)c2cc(NS(=O)(=O)c3cccs3)ccc2O1 | . | . | . | -1 | . | .

From PubChem
